Screens: PubChem BioAssay, National Center for Advancing Translational Sciences (NCATS)
TbPYK inhibitor: inhibitors of Trypanosoma brucei pyruvate kinase; Q57TT1; TbPYK enzyme, Kinase-Glo Plus ATP luminescence, 45 min; Potency, µM (highest dose often 76.8 µM), for the others: at the highest dose activity, negative = inhibition, actives largely listed as inhibitors; hit rate 0.12% among 410,000; also: potency is read from the fitted curve at half-maximal effect; % is scaled to controls: 0 for no effect and ±100 for the full control effect; nearly all actives have a fitted effect of over 50% in size
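Glycolytic pyruvate kinase of T. brucei was incubated with substrate, test compound and 130 uM ADP for 45 minutes at room temperature. Luminescent Kinase-Glo Plus signal was measured after 10 minutes.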
Shiga inhibitor: blocks Shiga toxin action in Vero cells | hit rate 9.2% among 290,000 | inhibition, % at 38.7 µM | Vero cells, Shiga toxin protein synthesis inhibition reporter | AID 2315; in the data active = inhibition mostly above about 28%, no sharp cut-off; inactive = mostly below about 43%; also: 0% is about no effect
LmPK inh: inhibitors of Leishmania mexicana pyruvate kinase; purified LmPK, Kinase-Glo ATP luminescence, 1 h; Potency, µM (series often up to 57.5 µM), for the others: top-dose activity change, negative = inhibition, actives largely listed as inhibitors; hit rate 0.37% among 290,000; AID 1721; also: potency is read from the fitted curve at half-maximal effect; % is scaled to controls: 0 for no effect and ±100 for the full control effect
Target sequence (Q27686 whole entry, looked up): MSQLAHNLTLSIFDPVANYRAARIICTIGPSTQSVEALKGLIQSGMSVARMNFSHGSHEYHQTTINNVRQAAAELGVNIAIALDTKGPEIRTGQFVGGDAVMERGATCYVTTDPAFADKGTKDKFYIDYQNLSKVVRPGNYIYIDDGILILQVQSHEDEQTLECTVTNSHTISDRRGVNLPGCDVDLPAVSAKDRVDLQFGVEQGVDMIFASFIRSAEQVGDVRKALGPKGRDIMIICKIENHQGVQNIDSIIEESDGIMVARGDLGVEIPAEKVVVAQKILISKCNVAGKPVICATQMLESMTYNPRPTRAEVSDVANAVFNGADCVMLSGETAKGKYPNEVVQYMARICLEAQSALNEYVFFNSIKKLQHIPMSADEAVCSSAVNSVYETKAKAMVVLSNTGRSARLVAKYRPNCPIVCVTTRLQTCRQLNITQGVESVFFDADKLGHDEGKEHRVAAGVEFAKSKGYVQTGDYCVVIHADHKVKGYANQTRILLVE
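qHTS format; LmPK 0.1 nM; substrates PEP 0.5 mM and ADP 0.1 mM. One-hour room-temperature incubation, then coupled luciferase luminescence; 0.5 nM enzyme wells mark activation.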
CHX counter: counter-screen hit for Shiga toxin inhibitors, cycloheximide. hit rate 12% among 300,000. AID 2314. cell reporter, cycloheximide protein synthesis inhibition counterscreen. max response, %; in the data active = max response mostly above about 13%, no sharp cut-off; inactive = mostly below about 14%; also: read at 38.3 µM for the half of the compounds with a filed dose; 0% is about no effect
RE007 growth inh: less growth of the S. pombe RE007 Vpr strain; S. pombe RE007 Vpr strain, BacTiter-Glo ATP luminescence, 24 h; hit rate 0.21% among 360,000; AID 651644; Potency, µM (series often up to 92.2 µM), without a hit: top-dose activity change, negative = less growth, actives largely listed as inhibitors; active = well fitted falling curve with a large enough effect; inconclusive = small, poorly fitted or top-dose-only effect; inactive = no such curve, though single readings can be large or run the other way; also: potency is read from the fitted curve at half-maximal effect; % is scaled to controls: 0 for no effect and ±100 for the full control effect; nearly all actives have a fitted effect of over 50% in size
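Fission yeast strain RE007, carrying one chromosomally integrated HIV-1 vpr copy, was seeded at OD 0.01 in PMG+AL medium with 23 nL pinned compound. After 24 h at 30 °C and 99% humidity, viability was read by BacTiter-Glo luminescence.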
FBPA Giardia inh: inhibitors of Giardia lamblia fructose-1,6-bisphosphate aldolase | purified Giardia FBPA | Potency, µM (highest dose often 59.6 µM), without a hit: top-dose activity, negative = inhibition, usual class: inhibitors | AID 2451 | hit rate 0.71% among 290,000; also: potency is read from the fitted curve at half-maximal effect; % is scaled to controls: 0 for no effect and ±100 for the full control effect; nearly all actives have a fitted effect of over 55% in size
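40 nM FBPA preincubated 10 min at RT with compound (up to 57.5 uM final), then substrate plus GAPDH/TPI/NAD/arsenate coupling and diaphorase/resazurin added. Fluorescence read after 20 min at RT, 525/598 nm.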
Active calls of the source: *; ? = inconclusive; . = no result given. The full list was thinned out, with hits kept by preference. Unless noted, calls follow the shape of the dose curve; as a rule, active = well fitted curve in the direction sought with a large enough effect; inconclusive = small, poorly fitted or top-dose-only effect, or another doubt; inactive = no such curve, though single readings can be large; an effect the other way counts as inactive or inconclusive.

SMILES | TbPYK inhibitor | Shiga inhibitor | LmPK inh | CHX counter | RE007 growth inh | FBPA Giardia inh
CCOC1=CC2=C(C(=O)C(Cl)=CC2=O)[C@@H]2CN(S(=O)(=O)c3ccc(C)cc3)[C@@H](c3ccccc3)[C@H]12 | 2.5µM* | . | . | . | 6% | .
CCCCNc1nc(N)nc(-c2cc(Cl)ccc2O)n1 | -9% | 79* | 1% | 74* | -29% | 1%
COc1ccc(C(=O)c2c[nH]c(C(=O)N=CN(C)C)c2)cc1 | -2% | 42* | 1% | 20* | -17% | -1%
CCN(CC)CCn1c(=N)n(CC(=O)c2ccc(C)cc2)c2ccccc21 | 2% | . | -2% | 27* | -4% | -3%
CCOC(=O)N/N=C\c1cccc(OC)c1OC/C=C/c1ccccc1 | -3% | 34* | 4% | 16 | 24% | -9%
Cc1cccc2sc(N(Cc3cccnc3)C(=O)C3COc4ccccc4O3)nc12 (centres undefined) | -2% | . | . | . | . | .
CCCc1ccc(-c2ccc(F)c(N)c2)nc1 | -2% | -1 | 16µM* | -3 | -18% | -2%
Cc1ccc(C(=O)c2nc3c(n2O)CCCC3)cc1 | -2% | 11 | 10% | 17 | -27% | -7%
COc1ccc(NC(=O)CN2CCCC(C)C2)c([N+](=O)[O-])c1 (centres undefined) | 4% | 32* | 1% | 17* | -4% | -1%
Cc1ccc(NC(=O)C[n+]2cc(-c3ccc(C)cc3)n3c2CCC3)cc1 | 6% | -4 | 4% | -2 | -9% | -5%
O=C1C(Cl)=C(NCC2CCCO2)C(=O)N1c1cccc(Cl)c1Cl (centres undefined) | -10% | 24 | 1% | 2 | -16% | 1%
COc1ccc(-n2nnnc2C2CCN(S(=O)(=O)c3ccc(C(C)(C)C)cc3)CC2)cc1 | -3% | . | . | . | . | .
O=C(N/N=C/c1ccc2c(c1)OCO2)/C(=C/c1ccc2c(c1)OCO2)NC(=O)c1ccccc1 | -3% | -1 | 1% | 1 | -21% | 4%
Cc1c(C(=O)N2CCC(C(=O)Nc3ccc(F)cc3)CC2)sc2nc[nH]c(=O)c12 | -1% | . | . | . | . | .
Cc1ccc(Sc2ncccc2COC(=O)NC(C)C)cc1 | 8% | 118* | 0% | 37* | 2% | 5%
Cn1c(SCC(=O)N2CCOCC2)ncc(C(=O)Nc2ccc(F)cc2)c1=O | 3% | . | . | . | . | .
CCOC(=O)C1(CCc2ccccc2)CCN(C(=O)CCc2cnn(C)c2)CC1 | -2% | 16 | -1% | -1 | 22% | 0%
COc1ccccc1C(=O)Nc1ccccc1C(=O)NCc1ccco1 | -5% | 11 | -3% | 32* | 5% | .
O=[N+]([O-])c1nn(-c2ccc3c(c2)OCCO3)n(O)c1=NC1CCCCCC1 | 4% | 84* | 3% | 32* | 2% | -11%
O=C(COC(=O)C1CCC1)NCc1ccc(Cl)cc1Cl | -1% | . | . | . | 18% | .
CCSc1ncc(/C=N/Nc2ccccc2)n1C | ? | 55* | 3% | 29* | 49% | -4%
CC(C)CC(C(=O)NCC1CCN(Cc2ccc(F)cc2)CC1)N1Cc2ccccc2C1=O (centres undefined) | 6% | . | . | . | . | .
CCOC(=O)/C=C(\C)Sc1cc(O)c2ccccc2c1O | 7.1µM* | 59* | 10µM* | 31* | 63µM* | 7.1µM*
CC(C)CC(=O)NC1(C(F)(F)F)C(=O)Nc2c1c(=O)[nH]c(=O)n2-c1ccccc1 (centres undefined) | 1% | . | . | . | . | .
Cc1nc(NC(=O)/C=C/c2ccc(Cl)cc2Cl)sc1C(=O)N(C)C | -6% | 12 | 2% | -4 | 3% | 1%
SMILES | TbPYK inhibitor | Shiga inhibitor | LmPK inh | CHX counter | RE007 growth inh | FBPA Giardia inh
Cn1c(SCC(=O)c2ccc3c(c2)OCCO3)nnc1C1CC1 | -10% | 44* | 1% | 18* | 17% | -1%
O=C(Nc1ccccc1F)Nc1ccccc1OC(F)F | 0% | 31 | -5% | 25* | -7% | -9%
Cc1ccc(C)n1-n1cnc2sc(-c3ccccc3)cc2c1=O | 0% | 19 | 1% | 14* | -19% | -6%
Cc1cc(-c2ccc(F)cc2)n2ncc(-c3ccccc3)c2n1 | -3% | . | . | . | 2% | .
COCC(=O)N/N=C\c1ccc(OC/C=C/c2ccccc2)c(OC)c1 | 3% | -4 | -1% | -2 | 12% | 2%
COc1ccc(NCc2cc3cc4c(cc3n(CC(=O)Nc3ccc(F)cc3)c2=O)OCCO4)cc1 | 3% | . | . | . | . | .
Cn1cccc1C(=O)Nc1nc(-c2ccccn2)cs1 | ? | 83* | ? | 51* | ? | ?
O=C(CN1CCN(S(=O)(=O)c2ccc(Cl)cc2)CC1)Nc1ccc(F)cc1F | 5% | 24 | -1% | 17* | 3% | 3%
O=C(O)/C=C/C(=O)NNC(=O)c1ccccc1Br | -15% | 22 | 2% | 11 | 1% | -3%
Cc1cccc(CSc2nnc(-c3ccco3)o2)c1 | -17% | 89* | 0% | 32* | ? | -7%
Cc1ccc(NN=C2c3ccccc3-c3ccccc32)cc1 | 4% | 70* | 5% | 48* | 3% | -14%
CCN(c1ccc(OC)cc1)S(=O)(=O)c1ccc2c(c1)CC(C)N2C(=O)C1CC1 (centres undefined) | -4% | 5 | 2% | 22* | -2% | -1%
O=C(NCc1ccccc1)c1cccc(COc2cc(Cl)ccc2Cl)c1 | -9% | 118* | 9% | 41* | . | 6%
COc1ccc(CCN=c2c([N+](=O)[O-])nn(-c3cccc(C)c3)n2O)cc1OC | 0% | 9 | 10% | 2 | -1% | -5%
CC(C)Oc1ccc(C(=O)Nc2ccc(-c3nc4ccccc4s3)cc2)cc1 | 1% | . | . | . | . | .
Cc1ccc(-n2ncc3c2CCCC3NC(=O)c2ccccc2N2CCOCC2)cc1C (centres undefined) | -4% | -27 | -12% | 2 | -4% | .
COc1ccc(Cl)cc1NC(=O)C/C(C)=N/NC(=O)c1ccccc1Cl | 0% | . | 5% | 12 | -18% | 1%
COc1ccc(OC)c(NC(=O)c2cc(-c3ccc(C)cc3O)n[nH]2)c1 | 6% | 1 | 8% | 10 | 1% | 8%
Cc1ccc(C)c(Nc2cc(C(=O)NC3CCCCC3)c3ccccc3n2)c1 | -2% | . | . | . | . | .
O=C(C1CCN(Cc2nc(-c3ccc(Cl)cc3)no2)CC1)N1CCOCC1 | -15% | 93 | -1% | 0 | -5% | 4%
CCOC(=O)c1sc2ccccc2c1S(=O)(=O)Nc1c(C)cccc1C | -7% | . | . | . | . | .
Cc1csc(NC(=O)/C=C/c2ccc3c(c2)OCO3)n1 | -13% | 91* | 0% | 74* | -4% | -1%
CCOC(=O)Nc1ccc2c(c1)ncn2C1CCCCC1 | -1% | 82* | -3% | 27* | 7% | 2%
O=C1[C@@H]2C(c3cccnc3)=NO[C@@H]2C(=O)N1c1ccc(Br)cc1 | -17% | -10 | -6% | 1 | 22µM* | 5%
O=S(Cc1ccccc1)Cc1ccccc1 | 1% | . | . | . | 1% | .
SMILES | TbPYK inhibitor | Shiga inhibitor | LmPK inh | CHX counter | RE007 growth inh | FBPA Giardia inh
Cc1ccc2nc(NCCc3ccc(Cl)cc3)c3nncn3c2c1 | 1% | 6 | 7% | -1 | 6% | -6%
O=C(CCC(=O)N1CCN(c2ccc(F)cc2)CC1)c1ccccc1 | 2% | 15 | 4% | 33* | 15% | -8%
Cn1c(SCc2ccc(F)cc2)nc2ccc(C(=O)NCc3cccc(Cl)c3)cc21 | -9% | . | . | . | . | .
Cc1c(C(=O)N/N=C/c2ccccc2)[nH]c2ccc(Cl)cc12 | -1% | 41* | 2% | 27* | -15% | 3%
COc1c(C(=O)NNC(=O)c2ccccc2Cl)csc1Br | 5% | 76* | -1% | 49* | 3% | 2%
Cc1cc(C(=O)Nc2ccncc2)ccc1[N+](=O)[O-] | 0% | 43 | -2% | 26* | -10% | -1%
